According to PubChem BioAssay (EPA / NIEHS):
Results filed as inconclusive are left out. Calls of active or inactive are those of the source. How the source made its calls, unless noted: active means hit-call score of the fitted dose curve at least 0.9, where 1 is the maximum; inactive means score below 0.9.

What was measured:
[1] = CCTE_Harrill_HTTr_Viability_PRF_DMEM_24hr: (Pilot) CCTE's 24-hour Cell Viability Assessment for the High-Throughput Transcriptomics (HTTr) Platform, in MCF-7 cells cultured in phenol red-free DMEM + 10% charcoal-stripped fetal bovine serum, Harrill Lab (AID 2283980)
Summary of the method: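 Propidium iodide exclusion imaged at 24 h after dosing scores viability; cells were MCF-7 grown in phenol red-free DMEM plus 10% charcoal-stripped serum, tested in eight concentrations, fitted in both directions against DMSO.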

[2] = CCTE_Harrill_HTTr_Apoptosis_DMEM_6hr: (Pilot) CCTE's 6-hour Apoptosis Assessment for the High-Throughput Transcriptomics (HTTr) Platform, in MCF-7 cells cultured in DMEM + 10% fetal bovine serum, Harrill Lab (AID 2283981)
Summary of the method: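 MCF-7 cells grown in DMEM + 10% FBS were exposed for 6 hours to an eight-point dilution series. CellEvent Caspase 3/7 Green signal was imaged; activity fitted bidirectionally against DMSO.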

[3] = CCTE_Harrill_HTTr_Apoptosis_DMEM_12hr: (Pilot) CCTE's 12-hour Apoptosis Assessment for the High-Throughput Transcriptomics (HTTr) Platform, in MCF-7 cells cultured in DMEM + 10% fetal bovine serum, Harrill Lab (AID 2283982)
Summary of the method: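 Caspase-3/7 activity was measured by high-content imaging (CellEvent Caspase 3/7 Green) after a 12-hour exposure of MCF-7 cells grown in DMEM with 10% FBS. Eight-point concentration series, fitted bidirectionally against vehicle.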

[4] = CCTE_Harrill_HTTr_Apoptosis_DMEM_24hr: (Pilot) CCTE's 24-hour Apoptosis Assessment for the High-Throughput Transcriptomics (HTTr) Platform, in MCF-7 cells cultured in DMEM + 10% fetal bovine serum, Harrill Lab (AID 2283983)
Summary of the method: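 Caspase-3/7 activity read by high-content imaging (CellEvent Green reagent) 24 h after dosing. MCF-7 cells grown in DMEM with 10% FBS received an eight-point concentration series; fits were bidirectional versus DMSO.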

[5] = CCTE_Harrill_HTTr_Apoptosis_PRF_DMEM_6hr: (Pilot) CCTE's 6-hour Apoptosis Assessment for the High-Throughput Transcriptomics (HTTr) Platform, in MCF-7 cells cultured phenol red-free DMEM + 10% charcoal-stripped fetal bovine serum, Harrill Lab (AID 2283984)
Summary of the method: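 Caspase-3/7 activity (CellEvent Green) read by high-content imaging 6 h after dosing, eight concentrations. Cells: MCF-7, phenol red-free DMEM with 10% charcoal-stripped serum. Curves fit both directions against DMSO.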

[6] = CCTE_Harrill_HTTr_Apoptosis_PRF_DMEM_12hr: (Pilot) CCTE's 12-hour Apoptosis Assessment for the High-Throughput Transcriptomics (HTTr) Platform, in MCF-7 cells cultured in phenol red-free DMEM + 10% charcoal-stripped fetal bovine serum, Harrill Lab (AID 2283985)
Summary of the method: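 Caspase-3/7 activity by CellEvent Green high content imaging after 12 h compound exposure (eight concentrations) in MCF-7 grown in phenol red-free DMEM plus 10% charcoal-stripped serum; DMSO as baseline.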

[7] = CCTE_Harrill_HTTr_Apoptosis_PRF_DMEM_24hr: (Pilot) CCTE's 24-hour Apoptosis Assessment for the High-Throughput Transcriptomics (HTTr) Platform, in MCF-7 cells cultured in phenol red-free DMEM + 10% charcoal-stripped fetal bovine serum, Harrill Lab (AID 2283986)
Summary of the method: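 Eight concentrations tested for 24 h on MCF-7 grown in charcoal-stripped serum, phenol red-free DMEM. High content imaging of CellEvent Caspase 3/7 Green signal gives apoptosis read-out, fitted both ways relative to DMSO.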

DIO1 (gene 1733) = assay: CCTE_GLTED_hDIO1: CCTE's human Deiodinase 1 (DIO1) Inhibition Assay, Great Lakes Toxicology and Ecology Division (GLTED) Lab (AID 2283987; active means hit-call score of the fitted dose curve at least 0.9, where 1 is the maximum;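 further: isolated human DIO1 enzyme in a cell-free setup rather than cells; enzyme activity read as free iodide liberated from substrate via Sandell-Kolthoff colorimetry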)
Summary of the method: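 Inhibition of human deiodinase 1 is scored as reduced iodide liberation after a 3 h enzyme–chemical incubation, detected colorimetrically by the Sandell-Kolthoff reaction against DMSO controls.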

[8] = biological target: Nucleoli Translocation, AR (gene 367) (UniProt P10275); assay: UPITT_HCI_U2OS_AR_TIF2_Nucleoli_Antagonist: University of Pittsburgh U2OS Androgen Receptor-Transcriptional Intermediary Factor 2 (AR-TIF2) Antagonism High Content Imaging Assay for Nucleoli Translocation (AID 2283997; active means hit-call score of the fitted dose curve at least 0.9, where 1 is the maximum)
Chain of Nucleoli Translocation, AR (gene 367) (P10275 whole entry, looked up): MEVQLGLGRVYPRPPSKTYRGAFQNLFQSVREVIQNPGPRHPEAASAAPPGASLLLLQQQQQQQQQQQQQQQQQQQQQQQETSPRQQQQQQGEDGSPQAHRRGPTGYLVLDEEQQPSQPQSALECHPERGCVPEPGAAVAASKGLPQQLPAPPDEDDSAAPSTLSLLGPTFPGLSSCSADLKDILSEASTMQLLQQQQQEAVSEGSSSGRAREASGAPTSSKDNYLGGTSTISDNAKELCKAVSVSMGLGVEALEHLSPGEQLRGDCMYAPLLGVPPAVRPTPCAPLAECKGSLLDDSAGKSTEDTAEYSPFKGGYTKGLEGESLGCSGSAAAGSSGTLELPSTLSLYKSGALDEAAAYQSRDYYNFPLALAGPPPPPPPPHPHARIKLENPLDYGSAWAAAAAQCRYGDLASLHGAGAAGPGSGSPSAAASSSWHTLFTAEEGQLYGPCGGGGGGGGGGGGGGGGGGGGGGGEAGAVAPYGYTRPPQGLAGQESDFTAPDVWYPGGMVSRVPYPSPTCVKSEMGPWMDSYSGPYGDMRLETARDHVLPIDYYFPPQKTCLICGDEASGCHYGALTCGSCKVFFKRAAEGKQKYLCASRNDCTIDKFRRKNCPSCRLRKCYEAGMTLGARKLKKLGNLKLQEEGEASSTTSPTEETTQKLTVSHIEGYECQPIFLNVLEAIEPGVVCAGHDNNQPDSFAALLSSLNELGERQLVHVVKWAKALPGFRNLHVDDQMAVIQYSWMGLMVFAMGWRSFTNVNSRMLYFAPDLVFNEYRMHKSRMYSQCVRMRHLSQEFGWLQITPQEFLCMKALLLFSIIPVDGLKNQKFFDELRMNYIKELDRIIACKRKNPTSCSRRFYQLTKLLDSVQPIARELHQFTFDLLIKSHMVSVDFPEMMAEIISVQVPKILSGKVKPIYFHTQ
Summary of the method: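 An antagonist-mode imaging screen: engineered U2OS (AR-RFP, TIF2-GFP) exposed to 20 uM compound, 0.2% DMSO. Activity reflects nucleolar red fluorescence change relative to DHT baseline.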

Measured: AC50

CCCN(CCOc1c(Cl)cc(Cl)cc1Cl)C(=O)n1ccnc1
active: [1] 9.92 µM
not listed: DIO1 (gene 1733) | [8]
inactive: all other assays above

N#Cc1c(Cl)c(Cl)c(Cl)c(C#N)c1Cl
active: DIO1 (gene 1733) 30.1 µM

CCCN(CCC)c1c([N+](=O)[O-])cc(C(F)(F)F)cc1[N+](=O)[O-]
inactive: [8]

O=C(O)C(F)(F)C(F)(F)C(F)(F)C(F)(F)C(F)(F)C(F)(F)C(F)(F)F
not listed: DIO1 (gene 1733) | [8]
inactive: all other assays above
